# Measurements from PubChem BioAssay (NCATS).
# Where “and” joins values, the source holds several entries; their conditions need not be identical. Equal values may be shown once. Results filed as inconclusive are left out. Entries that show only a call come without a potency. Values without a mark were called inactive. Calls of active or inactive are those of the source. Calls come from the whole dose curve; as a rule, active = well fitted inhibition curve with a large enough effect; inconclusive = small, poorly fitted or top-dose-only effect; inactive = no such curve, though single readings can be large or run the other way.
# How the values were obtained:
# [1] = biological target: Cytochrome P450 2C9 (Homo sapiens) (UniProt P11712); assay: qHTS Assay for Inhibitors and Substrates of Cytochrome P450 2C9 (AID 883); note: nearly all actives have a fitted effect of over 60% in size
# Procedure, shortened: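 A luminogenic readout tracked human CYP2C9 (10nM) converting deoxyluciferin (100uM, at KM) in 25mM KPO4 during 60 min at 37C with regenerated NADPH. Values normalized to 57uM sulphaphenazole as complete inhibition.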
# [2] = biological target: Cytochrome P450 3A4 (Homo sapiens) (UniProt P08684); assay: qHTS Assay for Inhibitors and Substrates of Cytochrome P450 3A4 (AID 884); note: series mostly up to about 57 µM; nearly all actives have a fitted effect of over 50% in size
# Procedure, shortened: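 20 nM human CYP3A4 with 25 uM Luciferin-PPXE (at KM) in 200 mM KPO4, preincubated 10 min with compound; NADPH regeneration started a 60 min RT reaction. Luciferin detected by luminescence, normalized to 57 uM ketoconazole as full inhibition.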
# [3] = biological target: Cytochrome P450 2D6 (Homo sapiens) (UniProt P10635); assay: qHTS Assay for Inhibitors and Substrates of Cytochrome P450 2D6 (AID 891); note: nearly all actives have a fitted effect of over 60% in size; note: potency is the fitted concentration of half-maximal effect;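 for activity change, negative = inhibition: luciferin methyl ether substrate demethylated by CYP2D6 with NADPH regeneration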
# Procedure, shortened: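 Human CYP2D6 (5 nM) with 30 uM Luciferin-ME EGE (at Km) in 100 mM KPO4, compound preincubated 10 min, then NADPH regeneration system for 60 min at room temperature. Luciferin read by luminescence; normalized to 1.43 uM quinidine.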
# [4] = biological target: Cytochrome P450 2C19 (Homo sapiens) (UniProt P33261); assay: qHTS Assay for Inhibitors and Substrates of Cytochrome P450 2C19 (AID 899); note: nearly all actives have a fitted effect of over 60% in size; note: potency is the fitted concentration of half-maximal effect
# Procedure, shortened: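 NADPH-dependent conversion of Luciferin-H EGE (10uM, at KM) by 5nM enzyme in 50mM KPO4, 60 min at 37C following 10 min compound preincubation. Stopped with luciferin detection buffer; luminescence read after 20 min.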
# Cytochrome P450 3A4 (Homo sapiens), sequence (P08684 whole entry, looked up): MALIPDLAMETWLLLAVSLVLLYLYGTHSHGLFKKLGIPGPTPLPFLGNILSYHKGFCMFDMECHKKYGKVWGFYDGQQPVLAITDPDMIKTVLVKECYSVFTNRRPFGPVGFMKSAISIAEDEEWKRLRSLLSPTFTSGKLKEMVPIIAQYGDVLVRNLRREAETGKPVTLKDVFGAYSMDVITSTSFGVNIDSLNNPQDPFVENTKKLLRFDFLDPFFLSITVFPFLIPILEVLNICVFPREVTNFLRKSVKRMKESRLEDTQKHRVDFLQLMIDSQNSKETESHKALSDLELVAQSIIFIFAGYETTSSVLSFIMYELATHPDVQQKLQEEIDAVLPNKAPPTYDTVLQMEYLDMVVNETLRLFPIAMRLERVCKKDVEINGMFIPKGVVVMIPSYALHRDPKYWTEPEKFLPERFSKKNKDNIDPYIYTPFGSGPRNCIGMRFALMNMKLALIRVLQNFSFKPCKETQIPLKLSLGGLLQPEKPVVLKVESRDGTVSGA
# Cytochrome P450 2D6 (Homo sapiens), sequence (P10635 whole entry, looked up): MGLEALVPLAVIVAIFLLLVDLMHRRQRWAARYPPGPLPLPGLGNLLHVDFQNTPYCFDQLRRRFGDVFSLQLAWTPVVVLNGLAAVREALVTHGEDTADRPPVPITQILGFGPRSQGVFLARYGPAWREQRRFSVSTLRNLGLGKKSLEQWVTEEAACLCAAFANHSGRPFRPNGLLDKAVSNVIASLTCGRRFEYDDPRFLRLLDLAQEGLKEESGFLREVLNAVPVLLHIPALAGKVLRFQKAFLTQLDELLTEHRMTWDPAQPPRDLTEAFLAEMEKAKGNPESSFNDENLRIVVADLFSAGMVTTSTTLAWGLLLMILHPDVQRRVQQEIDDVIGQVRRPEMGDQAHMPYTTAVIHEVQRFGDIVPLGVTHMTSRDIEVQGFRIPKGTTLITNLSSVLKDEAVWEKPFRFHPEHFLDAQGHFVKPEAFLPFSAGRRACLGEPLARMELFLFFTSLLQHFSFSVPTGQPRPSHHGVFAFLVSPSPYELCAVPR
# Cytochrome P450 2C9 (Homo sapiens), sequence (P11712 whole entry, looked up): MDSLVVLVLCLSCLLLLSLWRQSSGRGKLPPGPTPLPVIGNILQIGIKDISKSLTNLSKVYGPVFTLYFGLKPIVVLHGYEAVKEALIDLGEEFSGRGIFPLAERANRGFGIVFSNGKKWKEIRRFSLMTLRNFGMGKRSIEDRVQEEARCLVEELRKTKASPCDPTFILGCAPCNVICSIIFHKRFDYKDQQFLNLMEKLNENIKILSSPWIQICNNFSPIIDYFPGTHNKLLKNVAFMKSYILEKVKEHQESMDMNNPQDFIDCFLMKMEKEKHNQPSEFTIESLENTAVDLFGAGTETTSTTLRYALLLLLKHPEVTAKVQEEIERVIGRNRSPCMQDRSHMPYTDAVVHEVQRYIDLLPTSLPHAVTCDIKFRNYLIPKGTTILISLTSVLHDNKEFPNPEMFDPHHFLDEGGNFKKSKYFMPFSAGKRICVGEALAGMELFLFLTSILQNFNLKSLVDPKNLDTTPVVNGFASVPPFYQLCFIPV
# Cytochrome P450 2C19 (Homo sapiens), sequence (P33261 whole entry, looked up): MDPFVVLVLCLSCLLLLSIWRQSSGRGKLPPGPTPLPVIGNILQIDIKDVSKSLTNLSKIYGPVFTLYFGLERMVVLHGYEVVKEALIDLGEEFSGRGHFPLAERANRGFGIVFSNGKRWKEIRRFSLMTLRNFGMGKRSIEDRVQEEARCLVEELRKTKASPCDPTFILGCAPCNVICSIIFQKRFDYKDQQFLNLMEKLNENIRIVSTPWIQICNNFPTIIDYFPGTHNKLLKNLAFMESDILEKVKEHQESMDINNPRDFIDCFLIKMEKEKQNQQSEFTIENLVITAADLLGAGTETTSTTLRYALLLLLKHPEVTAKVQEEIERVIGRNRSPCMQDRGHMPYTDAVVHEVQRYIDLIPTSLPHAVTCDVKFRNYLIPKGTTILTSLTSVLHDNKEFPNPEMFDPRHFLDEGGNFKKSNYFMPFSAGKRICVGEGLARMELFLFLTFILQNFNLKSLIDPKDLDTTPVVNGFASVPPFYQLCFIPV
SMILES,Potency [1],"activity change, negative = inhibition [2]",Potency [3],Potency [4]
COC(=O)NC(CC(C)=O)c1ccccc1 (centres undefined),inactive,-12.9% [at 11.4 µM],inactive,inactive
COC(=O)NC(c1ccc2ccccc2c1)C(C(C)=O)C(=O)OC (centres undefined),inactive,-19.4% [at 11.4 µM],inactive,1260 nM (active)
CCCc1cc2c(c(=O)o1)C(O)C1OC1C2=O (centres undefined),inactive,-24% [at 11.4 µM],inactive,inactive
COC(=O)/C=C/C1c2ccccc2C(OC)C1C (centres undefined),inactive,-4.29% [at 11.4 µM],inactive,inactive
CC1(C)Oc2cc3c(cc2O1)OC(C)(C)O3,inactive,-26.4% [at 11.4 µM],inactive,inactive
CCN1C(C)=C(C(=O)OC)C(c2ccccc2)N2C(=O)[C@@]3(C(=O)OC)O[C@@]12C1C(=O)N(c2ccccc2)C(=O)C13 (some centres undefined),inactive,-20.6% [at 11.4 µM],inactive,inactive
COC(=O)NC(c1cccc(F)c1)[C@@]1(C(=O)OC)CCCC1=O (some centres undefined),inactive,-15.7% [at 11.4 µM],inactive,inactive
CC1(C)OC(C(O)(c2cc(F)c(F)c(F)c2)c2cc(F)c(F)c(F)c2)C(C(O)(c2cc(F)c(F)c(F)c2)c2cc(F)c(F)c(F)c2)O1 (centres undefined),inactive,-15% [at 11.4 µM],inactive,inactive
CCC1OCCC=CC1C (centres undefined),inactive,-15% [at 11.4 µM],inactive,inactive
COC(=O)NC(c1cccc(C)c1)[C@]1(C(C)=O)CCCC1=O (some centres undefined),inactive,-27.8% [at 11.4 µM],inactive,inactive
O=C(/C=C/c1ccccc1)N1CCCC1CO (centres undefined),inactive,-20.7% [at 11.4 µM],inactive,inactive
CC(C)C(=O)NC(=O)C1CCCN1C(=O)/C=C/c1ccccc1 (centres undefined),inactive,-10.1% [at 11.4 µM],inactive,inactive
CCOC(=O)[C@]1(C(/C=C/c2ccco2)NC(=O)OC)CCCC1=O (some centres undefined),inactive,-21.5% [at 11.4 µM],inactive,inactive
COC(=O)NC(CC(C)=O)c1cccc(C)c1 (centres undefined),inactive,-19.5% [at 11.4 µM],inactive,inactive
CC(=O)OCC1OC(C#Cc2ccccc2)C=CC1O (centres undefined),inactive,-14.6% [at 11.4 µM],inactive,inactive
COc1cccc(C2NC(C(=O)O)CCC2C)c1 (centres undefined),inactive,-16.8% [at 11.4 µM],inactive,inactive
CC(=O)OCC1OC(C#CC(C)(C)C)C=CC1OC(C)=O (centres undefined),inactive,-15.4% [at 11.4 µM] and -10.3% [at 11.4 µM],inactive,inactive
CCN1C(C)=C(C(=O)OC)C(c2ccccc2)N2C(=O)[C@@]3(C(=O)OC)O[C@@]12C1C(=O)N(C)C(=O)C13 (some centres undefined),inactive,-27.7% [at 11.4 µM],inactive,inactive
COc1cc(C2NC(C(=O)O)Cc3c2[nH]c2ccccc32)cc(OC)c1OC (centres undefined),inactive,-17.2% [at 11.4 µM],1260 nM (active),inactive
COC(=O)NC(CC(C)=O)c1cccs1 (centres undefined),inactive,-9.41% [at 11.4 µM],inactive,inactive
O=C(O)C1Cc2c([nH]c3ccccc23)C(c2ccccc2)N1 (centres undefined),inactive,-14.4% [at 11.4 µM],3980 nM (active),inactive
CCC(=O)[C@@]1(O)C(=O)N2C(=C3C(=O)OCCC31)N(Cc1ccccc1)C(C)=C(C(=O)OC)C2c1ccccc1 (some centres undefined),inactive,-16% [at 11.4 µM],inactive,inactive
COC(=O)NC(CC(C)=O)c1cccc(C(F)(F)F)c1 (centres undefined),inactive,-14.1% [at 11.4 µM],inactive,inactive
CC(C)CN1CCc2nc(-c3ccccc3)c3c(c2CC1)COC(C)C3 (centres undefined),inactive,-18.5% [at 11.4 µM],inactive,inactive
COC(=O)NC(c1ccc(Cl)cc1)C(C(C)=O)C(=O)OC (centres undefined),inactive,-15.4% [at 11.4 µM],inactive,1580 nM (active)
COC(=O)NC(/C=C/c1ccco1)[C@@]1(C(=O)OC)CCCC1=O (some centres undefined),inactive,2.43% [at 11.4 µM],inactive,inactive
